Data: PubChem BioAssay
A number with no mark means an inactive call. For some assays here: Entries with a potency or affinity are not part of this list. Activity calls are given as the source filed them. Unless noted, the rule behind the calls is not given here.

Key:
[1] = antimalarial activity against Dd2 strain (AID 2302;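 active = growth inhibition above 50% at the single 2 µM test dose, taken to imply half-maximal potency below 2 µM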;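 note: 0% = DMSO untreated growth and 100% = chloroquine plus artemisinin killed control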); conditions: P. falciparum Dd2 in RBCs, LDH growth readout, 72 h; at 2 µM; hits give high values
[2] = human hepatoma cell viability loss – ATP luminescence, cytotoxicity control for P. falciparum antimalarial project, primary screen (AID 2303;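 active = inhibition above 50%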;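 note: 0% = DMSO wells and 100% = digitonin-killed cells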); conditions: HepG2 viability, 24-48 h, at 10 µM, hits give high values
[3] = molecular target: L-lactate dehydrogenase (Plasmodium falciparum (isolate CDC / Honduras)) (UniProt Q27743); experiment: PfLDH activity inhibition – cell lysate, 3D7 strain, counter-screen for P. falciparum growth inhibition project (AID 2304);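 note: 0% = vehicle and 100% = reference inhibitor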; conditions: P. falciparum 3D7 crude extract, LDH APAD/NBT absorbance; at 2 µM; hits give high values
[4] = inhibition of 3D7 malaria parasite growth – strain 3D7 (AID 2306);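 note: 0% = DMSO wells and 100% = chloroquine plus artemisinin control wells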; conditions: P. falciparum 3D7 erythrocytic growth, LDH absorbance, 72 h; at 2 µM; hits give high values
[5] = molecular target: Calcium-dependent protein kinase 1 (Plasmodium falciparum (isolate 3D7)) (UniProt P62344); experiment: PfCDPK1 kinase inhibitors, biochemical, TCAMS library (AID 1159585; cut-off not given, nearly all actives have IC50 up to about 0.98 µM;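 note: inhibitors leave more ATP so luminescence rises with inhibition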); conditions: recombinant PfCDPK1, Kinase-Glo ATP depletion luminescence
[6] = molecular target: Plasmodium falciparum protein kinase 6 (PK6, PF3D7_1337100) (UniProt Q8IDW1); experiment: PfPK6 kinase inhibitors, biochemical, TCAMS library (AID 1159586); conditions: recombinant PfPK6, Kinase-Glo ATP depletion luminescence
[7] = molecular target: Protein kinase 7 (PK7), Plasmodium falciparum 3D7 (PF3D7_0213400) (UniProt Q7YTF7); experiment: inhibition of Plasmodium PK7 catalytic activity – biochemical, TCAMS antimalarial set, Kinase-Glo luminescence (AID 1159587); conditions: recombinant PfPK7, Kinase-Glo ATP depletion luminescence
[8] = molecular target: Calcium-dependent protein kinase 4 (Plasmodium falciparum (isolate 3D7)) (UniProt Q8IBS5); experiment: PfCDPK4 kinase inhibitors, biochemical, TCAMS library (AID 1159588; cut-off not given, nearly all actives have IC50 up to about 0.91 µM); conditions: recombinant PfCDPK4, Kinase-Glo ATP depletion luminescence
Calcium-dependent protein kinase 4 (Plasmodium falciparum (isolate 3D7)), sequence (Q8IBS5 whole entry, looked up): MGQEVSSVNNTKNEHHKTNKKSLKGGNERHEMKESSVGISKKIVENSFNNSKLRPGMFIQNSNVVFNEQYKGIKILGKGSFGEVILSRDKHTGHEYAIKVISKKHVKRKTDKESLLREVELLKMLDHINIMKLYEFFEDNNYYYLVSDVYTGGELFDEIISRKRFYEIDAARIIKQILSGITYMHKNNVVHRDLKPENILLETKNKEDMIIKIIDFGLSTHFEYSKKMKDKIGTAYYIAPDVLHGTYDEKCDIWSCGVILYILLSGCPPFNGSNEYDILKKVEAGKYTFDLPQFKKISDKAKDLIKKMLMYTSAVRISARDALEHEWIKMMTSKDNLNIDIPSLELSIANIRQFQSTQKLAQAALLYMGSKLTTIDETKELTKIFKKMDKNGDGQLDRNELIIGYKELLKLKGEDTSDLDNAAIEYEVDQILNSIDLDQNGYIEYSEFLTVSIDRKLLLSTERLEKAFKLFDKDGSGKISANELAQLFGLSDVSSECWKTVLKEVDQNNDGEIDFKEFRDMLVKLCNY

Calcium-dependent protein kinase 1 (Plasmodium falciparum (isolate 3D7)), sequence (P62344 whole entry, looked up): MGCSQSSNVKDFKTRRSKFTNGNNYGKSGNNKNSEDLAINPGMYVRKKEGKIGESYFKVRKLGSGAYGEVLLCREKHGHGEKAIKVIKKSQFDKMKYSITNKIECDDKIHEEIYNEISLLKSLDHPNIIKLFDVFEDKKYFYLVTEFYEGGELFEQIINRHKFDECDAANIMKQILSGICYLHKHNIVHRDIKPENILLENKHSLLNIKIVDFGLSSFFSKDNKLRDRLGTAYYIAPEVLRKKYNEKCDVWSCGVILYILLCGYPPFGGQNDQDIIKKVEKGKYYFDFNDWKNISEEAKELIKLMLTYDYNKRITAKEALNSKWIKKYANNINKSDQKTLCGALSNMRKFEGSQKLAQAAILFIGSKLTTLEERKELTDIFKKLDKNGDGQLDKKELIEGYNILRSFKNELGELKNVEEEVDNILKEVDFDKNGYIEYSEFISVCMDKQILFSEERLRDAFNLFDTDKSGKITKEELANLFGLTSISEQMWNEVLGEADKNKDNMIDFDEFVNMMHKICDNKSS
Protein kinase 7 (PK7), Plasmodium falciparum 3D7 (PF3D7_0213400), sequence (Q7YTF7 1-343): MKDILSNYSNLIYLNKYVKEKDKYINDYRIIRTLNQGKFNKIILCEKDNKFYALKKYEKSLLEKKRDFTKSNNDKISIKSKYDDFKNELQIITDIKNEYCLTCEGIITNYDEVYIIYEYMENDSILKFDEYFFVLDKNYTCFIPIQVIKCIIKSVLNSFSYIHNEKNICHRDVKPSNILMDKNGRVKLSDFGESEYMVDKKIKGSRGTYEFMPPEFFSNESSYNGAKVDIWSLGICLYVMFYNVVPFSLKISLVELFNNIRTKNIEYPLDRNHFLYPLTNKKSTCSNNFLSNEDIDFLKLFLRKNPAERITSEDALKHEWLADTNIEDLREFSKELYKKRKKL
Plasmodium falciparum protein kinase 6 (PK6, PF3D7_1337100), sequence (Q8IDW1 1-305): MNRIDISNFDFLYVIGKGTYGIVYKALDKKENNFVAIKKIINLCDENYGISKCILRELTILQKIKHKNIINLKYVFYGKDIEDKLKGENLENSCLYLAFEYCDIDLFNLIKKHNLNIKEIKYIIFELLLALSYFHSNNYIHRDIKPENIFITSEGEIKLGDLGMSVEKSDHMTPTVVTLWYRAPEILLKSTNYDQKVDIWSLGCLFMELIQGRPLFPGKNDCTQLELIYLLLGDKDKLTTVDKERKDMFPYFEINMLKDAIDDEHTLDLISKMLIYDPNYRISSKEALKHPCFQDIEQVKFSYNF
L-lactate dehydrogenase (Plasmodium falciparum (isolate CDC / Honduras)), sequence (Q27743 whole entry, looked up): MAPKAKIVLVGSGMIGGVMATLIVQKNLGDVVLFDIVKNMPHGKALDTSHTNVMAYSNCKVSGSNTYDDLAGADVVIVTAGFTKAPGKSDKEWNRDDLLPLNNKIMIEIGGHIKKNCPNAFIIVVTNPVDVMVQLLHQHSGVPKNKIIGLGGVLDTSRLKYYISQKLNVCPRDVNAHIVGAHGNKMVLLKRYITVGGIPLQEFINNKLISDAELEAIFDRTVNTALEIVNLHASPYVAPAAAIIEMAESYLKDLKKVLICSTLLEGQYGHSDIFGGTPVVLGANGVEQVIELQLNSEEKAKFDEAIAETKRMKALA

Structure (SMILES) | growth inhibition [1] | inhibition [2] | inhibition [3] [%] | growth inhibition [4] | outcome [5] | outcome [6] | outcome [7] | outcome [8]
CC1(C)CCC(=Cc2ccc(Cl)cc2)CC1(O)Cn1ccnc1 (stereo not given) | 74% (active) | 0% | -4 | 99% (active) | inactive | inactive | inactive | inactive
CN1CCCc2ccc(NC(=O)c3ccc(-c4cc(C(F)(F)F)nn4C)s3)cc2C1 | 34% | 16% | -1 | 88% (active) | inactive | inactive | inactive | inactive
Cc1cc(C2CCN(CCCCNC(=O)c3ccc(NC(=O)c4ccc(Cl)cc4)cc3)CC2)c(C)cc1OCc1ccccn1 | 65% (active) | 18% | 3 | 96% (active) | inactive | inactive | inactive | inactive
CCCN(CCC)CCCN(CCCN(CCC)CCC)c1cc(C)nc(Nc2ccc(Cl)cc2)n1 | 101% (active) | 34% | -6 | 101% (active) | inactive | inactive | inactive | inactive
COc1cc(C(=O)N2N=C(c3c(-c4ccccc4)c4cc(Br)ccc4[nH]c3=O)CC2c2cccc([N+](=O)[O-])c2)cc(OC)c1OC (stereo not given) | 95% (active) | 1% | 4 | 93% (active) | inactive | inactive | inactive | inactive
Cc1cccc2[nH]c(-c3ccc(-c4ccc(NC(=O)Nc5ccsc5)cc4)cc3)nc12 | 70% (active) | 49% | 5 | 101% (active) | inactive | inactive | inactive | inactive
CO/C(=C\C=C\c1cc2cc(Cl)c(Cl)cc2[nH]1)C(=O)NCCCN1CCN(c2cccc(OCC(=O)Nc3cccc(C(=O)c4ccccc4)c3)c2)CC1 | 88% (active) | 48% | 2 | 94% (active) | inactive | inactive | inactive | inactive
CC(C)NCc1ccc(-c2ccc(-c3nc4ccc(C(F)(F)F)cc4[nH]3)cc2)cc1 | 98% (active) | 16% | 0 | 100% (active) | inactive | inactive | inactive | inactive
O=C(/C=C/c1ccc(Cl)c(Cl)c1)NCCCCCN1CCC(NC(=O)Nc2cccc(Cl)c2F)CC1 | 30% | 75% (active) | 4 | 101% (active) | inactive | inactive | inactive | inactive
CN1CCC(NCc2ccc(-c3cccc(S(=O)(=O)NCc4ccccc4)c3)cc2)CC1 | 94% (active) | 72% (active) | -3 | 101% (active) | inactive | inactive | inactive | inactive
COc1ccc2nccc([C@@H](O)CN3CC[C@H](NCc4ccc5c(n4)NC(=O)CS5)[C@H](F)C3)c2c1 | 88% (active) | 5% | 0 | 89% (active) | inactive | inactive | inactive | inactive
O=C(Nc1cccc(C(F)(F)F)c1)c1cccc(S(=O)(=O)NCC2CCCN2CC2CCCCC2)c1 (stereo not given) | 2% | 6% | 0 | 97% (active) | inactive | inactive | inactive | inactive
COc1ccc2nc(NC3=NC(c4ccccn4)(c4ccccn4)C(=O)N3C)[nH]c2c1 | 98% (active) | 65% (active) | 1 | 99% (active) | inactive | inactive | inactive | inactive
CCCCCCCCN1CCCN(C(=O)c2cccc(NC(=O)Nc3ccc4ccccc4c3)c2)CC1 | 39% | 39% | 1 | 97% (active) | inactive | inactive | inactive | inactive
CCNc1cc(C(=O)N[C@@H](Cc2ccccc2)[C@H](O)CNC(C)(C)c2cccc(OC)c2)cc(N2CCCC2=O)c1 | 99% (active) | -3% | -6 | 100% (active) | inactive | inactive | inactive | inactive
O=C(NCc1ccccc1)O[C@@H]1CNCC[C@H]1c1ccc(C(O)Cc2ccccc2)cc1 (stereo not given in full) | 5% | 8% | 4 | 87% (active) | inactive | inactive | inactive | inactive
COc1ccccc1CCNc1nc(C)cc(N[C@@H](CC(C)C)C(=O)Nc2ccccc2)n1 | 76% (active) | 16% | -2 | 101% (active) | inactive | inactive | inactive | inactive
CCOc1ccc2c(NN=Cc3cccc([N+](=O)[O-])c3)cc(C)nc2c1 | 97% (active) | 4% | 3 | 100% (active) | inactive | inactive | inactive | inactive
COc1ccc(-c2ncnc(C(F)(F)F)c2-c2ccc(Cl)cc2)c(O)c1 | 22% | 1% | -4 | 100% (active) | inactive | inactive | inactive | inactive
O=S(=O)(Nc1cccc(CCN2CCC(N3CCCCC3)CC2)c1)c1ccc(Oc2ccccc2)cc1 | 25% | 28% | 0 | 100% (active) | inactive | inactive | inactive | inactive

Structure (SMILES) | growth inhibition [1] | inhibition [2] | inhibition [3] [%] | growth inhibition [4] | outcome [5] | outcome [6] | outcome [7] | outcome [8]
O=C(Nc1ccc(-c2ccc(-c3nc4ccccc4[nH]3)s2)cc1)Nc1ccc(Cl)c(Cl)c1 | 99% (active) | 89% (active) | 2 | 102% (active) | inactive | inactive | inactive | inactive
CC(C)CNC(=O)c1cncc(-c2cccc(CNC3Cc4ccccc4C3)c2)c1 | 19% | 4% | 1 | 100% (active) | inactive | inactive | inactive | inactive
CCN1CCN(c2ccc(NC(=O)c3cc4c(C)nn(-c5ccccc5)c4s3)cc2C)CC1 | 81% (active) | 32% | 5 | 101% (active) | inactive | inactive | inactive | inactive
O=C(C=Cc1ccc(Cl)c(Cl)c1)NCCCCCN1CCC(CCNS(=O)(=O)c2ccc(Br)cc2)CC1 | -1% | 58% (active) | 5 | 91% (active) | inactive | inactive | inactive | inactive
CCOC(=O)N1CCC(NC(=O)c2ccc(C(C)(C)C)cc2OC)CC1 | -5% | -7% | 0 | 88% (active) | inactive | inactive | inactive | inactive
CCc1cn2c3c(cc(C(=O)N[C@@H](Cc4cccc(Cl)c4)[C@H](O)CNC4CCOCC4)cc13)N(C)S(=O)(=O)CC2 | 98% (active) | 2% | -1 | 98% (active) | inactive | inactive | inactive | inactive
CC(=O)NC1=NC(C)(C)N(OCCCOc2ccc(Cl)c(Cl)c2)C(NC(C)=O)=N1 | 94% (active) | 65% (active) | 0 | 96% (active) | inactive | inactive | inactive | inactive
Cc1ccc(O)c(C(=O)c2cc(C(=O)Nc3ccccc3C)c(=O)n(-c3ccccc3C)c2)c1 | 81% (active) | -15% | -8 | 98% (active) | inactive | inactive | inactive | inactive
COc1ccccc1N1CCN(CCCCNC(=O)c2ccc(NC(=O)c3ccc(C(F)(F)F)cc3)cc2)CC1 | 37% | 25% | 0 | 100% (active) | inactive | inactive | inactive | inactive
Cc1[nH]c(C)c(-c2ccc(OCc3ccccc3C(F)(F)F)nc2)c(=O)c1Br | 97% (active) | 35% | -6 | 98% (active) | inactive | inactive | inactive | inactive
Cc1cccc2[nH]c(-c3ccc(-c4ccc(CN5CC(C)OC(C)C5)cc4)cc3)nc12 (stereo not given) | 96% (active) | 37% | 3 | 97% (active) | inactive | inactive | inactive | inactive
COc1ccccc1-c1csc(C(=O)NCC2CCN(Cc3ccc(C(C)C)cc3)C2)c1 (stereo not given) | 6% | 24% | 1 | 81% (active) | inactive | inactive | inactive | inactive
CC(=O)Nc1ccc(S(=O)(=O)N(Cc2cccc(Oc3ccccc3)c2)C2CCN(C/C=C(\C)CCC=C(C)C)CC2)cc1 | 99% (active) | 22% | 0 | 100% (active) | inactive | inactive | inactive | inactive
COc1ccc2c(NN=Cc3ccccc3[N+](=O)[O-])ccnc2c1 | 97% (active) | 98% (active) | -3 | 102% (active) | inactive | inactive | inactive | inactive
CC1CCCC(NCc2c(O)ccc3ccccc23)C1 (stereo not given) | 25% | 10% | 1 | 93% (active) | inactive | inactive | inactive | inactive
Cc1cccc2[nH]c(-c3ccc(-c4cccc(NCc5cn6cccnc6n5)c4)cc3)nc12 | 63% (active) | 9% | -3 | 94% (active) | inactive | inactive | inactive | inactive
Cc1cc(N(C)C2CCN(C)C2)nc(Nc2ccccc2Cl)n1 (stereo not given) | 84% (active) | 1% | -1 | 100% (active) | inactive | inactive | inactive | inactive
COc1ccc(-c2ccccc2CNC2Cc3ccccc3C2)cc1S(=O)(=O)NCCN1CCCC1 | 47% | 18% | -3 | 96% (active) | inactive | inactive | inactive | inactive
CCn1ncc(Cl)c1CN(C)S(=O)(=O)c1ccc2ccccc2c1 | 91% (active) | 16% | -2 | 101% (active) | inactive | inactive | inactive | inactive
COc1ccc(NC(=O)/C=C/c2ccc(Cl)c(Cl)c2)cc1N1CCN(C)CC1 | 20% | 23% | -3 | 90% (active) | inactive | inactive | inactive | inactive
